Screen size: about 5,500 compounds; about 2,000 (36%) were called active. Roughly 18% stayed inconclusive and do not appear here. Rule as the data show it: active = normalized growth mostly below about 0.91 (no sharp cut-off); inconclusive = no clear call, values can overlap the other calls; inactive = mostly above about 0.92. The list shows a part of the results. Where a SMILES comes first, the peptide text is derived from it. Bridges are numbered along the chain shown (N, C = ends). [ ]: non-standard residue; d: D form. The star is where a group is joined. ξ: configuration not given here. ξDab(CH2SO3H) = NC(CCNCS(=O)(=O)O)C(=O)O; Heptanoyl(6-Me) = CC(C)CCCCC(=O)*; Dab = NCC[CH](N)C(=O)O
Experiment: chemical genetic growth profiling, strain panel (AID 1159580);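 also: tested at 20 µM; growth read once vehicle control cultures reached saturation at 30 °C; 1 = growth at the plate median or of vehicle wells; lower values mean less growth of the strain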
Details: growth OD

Measured: normalized growth

CCC(C)C1NC(=O)C(CCNCS(=O)(=O)O)NC(=O)C(NC(=O)C(CCNCS(=O)(=O)O)NC(=O)C(NC(=O)C(CCNCS(=O)(=O)O)NC(=O)CCCCC(C)C)C(C)O)CCNC(=O)C(C(C)O)NC(=O)C(CCNCS(=O)(=O)O)NC(=O)C(CCNCS(=O)(=O)O)NC(=O)C(C(C)CC)NC1=O (configuration not stated) ({Heptanoyl(6-Me)}-[ξDab(CH2SO3H)]T[ξDab(CH2SO3H)][Dab][ξDab(CH2SO3H)]II[ξDab(CH2SO3H)][ξDab(CH2SO3H)]T; lactam 4-C; configuration not given here)
inactive: S. cerevisiae deletion strains, locus YJR075W, strain HOC1, active compounds read low 1 | S. cerevisiae deletion strains, locus YKL009W, strain mrt4, active compounds read low 0.986 | S. cerevisiae deletion strains, locus YKL068W, active compounds read low 0.964 | S. cerevisiae deletion strains, locus YKL085W, strain MDH1 (second series), active compounds read low 0.951 | S. cerevisiae deletion strains, locus YKL085W, strain MDH1, active compounds read low 0.951 | S. cerevisiae deletion strains, locus YKL160W, strain elf1, active compounds read low 1.02 | S. cerevisiae deletion strains, locus YKL190W, strain CNB1, active compounds read low 0.969 | S. cerevisiae deletion strains, locus YKR001C, strain vps1, active compounds read low 0.972 | S. cerevisiae deletion strains, locus YKR026C, strain gcn3, active compounds read low 0.98 | S. cerevisiae deletion strains, locus YKR091W, strain srl3, active compounds read low 0.98 | S. cerevisiae deletion strains, locus YLL001W, strain dnm1, active compounds read low 0.994 | S. cerevisiae deletion strains, locus YLL026W, active compounds read low 0.997 | S. cerevisiae deletion strains, locus YLL041C, strain sdh2, active compounds read low 0.993 | S. cerevisiae deletion strains, locus YLR027C, strain aat2, active compounds read low 0.995 | S. cerevisiae deletion strains, locus YLR039C, strain RIC1, active compounds read low 0.962 | S. cerevisiae deletion strains, locus YLR058C, strain SHM2, active compounds read low 0.988 | S. cerevisiae deletion strains, locus YLR102C, strain apc9, active compounds read low 0.962 | S. cerevisiae deletion strains, locus YLR113W, strain HOG1, active compounds read low 1.1 | S. cerevisiae deletion strains, locus YLR221C, strain rsa3, active compounds read low 0.99 | S. cerevisiae deletion strains, locus YLR258W, strain gsy2, active compounds read low 0.99 | S. cerevisiae deletion strains, locus YLR262C, strain YPT6 (second series), active compounds read low 0.997 | S. cerevisiae deletion strains, locus YLR262C, strain YPT6, active compounds read low 0.992 | S. cerevisiae deletion strains, locus YLR268W, strain sec22, active compounds read low 0.978 | S. cerevisiae deletion strains, locus YLR320W, strain mms22, active compounds read low 0.96 | S. cerevisiae deletion strains, locus YLR330W, strain CHS5, active compounds read low 0.968 | S. cerevisiae deletion strains, locus YLR342W, strain FKS1 (second series), active compounds read low 1.02 | S. cerevisiae deletion strains, locus YLR342W, strain FKS1, active compounds read low 1 | S. cerevisiae deletion strains, locus YLR357W, strain rsc2, active compounds read low 0.963 | S. cerevisiae deletion strains, locus YLR370C, strain arc18, active compounds read low 0.979 | S. cerevisiae deletion strains, locus YLR371W, strain rom2, active compounds read low 0.962 | S. cerevisiae deletion strains, locus YLR384C, strain iki3, active compounds read low 0.998 | S. cerevisiae deletion strains, locus YLR418C, strain cdc73, active compounds read low 0.989 | S. cerevisiae deletion strains, locus YML016C, strain PPZ1, active compounds read low 0.978 | S. cerevisiae deletion strains, locus YML032C, strain rad52, active compounds read low 0.963 | S. cerevisiae deletion strains, locus YML120C, strain ndi1, active compounds read low 0.971 | S. cerevisiae deletion strains, locus YML124C, strain tub3, active compounds read low 0.964 | S. cerevisiae deletion strains, locus YMR058W, strain fet3, active compounds read low 0.987 | S. cerevisiae deletion strains, locus YMR078C, strain ctf18, active compounds read low 0.976 | S. cerevisiae deletion strains, locus YMR125W, strain sto1, active compounds read low 0.973 | S. cerevisiae deletion strains, locus YMR129W, active compounds read low 0.979 | S. cerevisiae deletion strains, locus YMR205C, strain PFK2, active compounds read low 0.958 | S. cerevisiae deletion strains, locus YMR223W, strain ubp8, active compounds read low 0.99 | S. cerevisiae deletion strains, locus YMR231W, strain pep5, active compounds read low 0.987 | S. cerevisiae deletion strains, locus YMR263W, strain SAP30, active compounds read low 0.985 | S. cerevisiae deletion strains, locus YMR307W, strain GAS1, active compounds read low 1.12 | S. cerevisiae deletion strains, locus YNL067W, strain RPL9B, active compounds read low 0.991 | S. cerevisiae deletion strains, locus YNL071W, strain lat1, active compounds read low 0.981 | S. cerevisiae deletion strains, locus YNL128W, strain TEP1, active compounds read low 0.971 | S. cerevisiae deletion strains, locus YNL153C, strain GIM3, active compounds read low 0.987 | S. cerevisiae deletion strains, locus YNL183C, strain NPR1, active compounds read low 0.935 | S. cerevisiae deletion strains, locus YNL209W, strain ssb2, active compounds read low 1.02 | S. cerevisiae deletion strains, locus YNL233W, strain BNI4, active compounds read low 0.996 | S. cerevisiae deletion strains, locus YNL248C, strain rpa49, active compounds read low 1.02 | S. cerevisiae deletion strains, locus YNL250W, strain rad50, active compounds read low 0.95 | S. cerevisiae deletion strains, locus YNL271C, strain bni1, active compounds read low 0.963 | S. cerevisiae deletion strains, locus YNL298W, strain CLA4, active compounds read low 0.974 | S. cerevisiae deletion strains, locus YNL307C, strain MCK1, active compounds read low 0.982 | S. cerevisiae deletion strains, locus YNL322C, strain KRE1 (second series), active compounds read low 0.983 | S. cerevisiae deletion strains, locus YNL322C, strain KRE1, active compounds read low 0.972 | S. cerevisiae deletion strains, locus YNR049C, strain mso1, active compounds read low 0.994 | S. cerevisiae deletion strains, locus YNR052C, strain pop2, active compounds read low 0.968 | S. cerevisiae deletion strains, locus YOL006C, strain TOP1, active compounds read low 1.02 | S. cerevisiae deletion strains, locus YOL012C, strain htz1 0.945 | S. cerevisiae deletion strains, locus YOL147C, strain pex11, active compounds read low 0.982 | S. cerevisiae deletion strains, locus YOR001W, strain rrp6, active compounds read low 0.961 | S. cerevisiae deletion strains, locus YOR061W, strain CKA2, active compounds read low 0.978 | S. cerevisiae deletion strains, locus YOR069W, strain VPS5, active compounds read low 0.983 | S. cerevisiae deletion strains, locus YOR070C, strain gyp1, active compounds read low 0.996 | S. cerevisiae deletion strains, locus YOR080W, strain dia2, active compounds read low 0.984 | S. cerevisiae deletion strains, locus YOR083W, strain WHI5, active compounds read low 0.987 | S. cerevisiae deletion strains, locus YOR106W, strain vam3, active compounds read low 1.03 | S. cerevisiae deletion strains, locus YOR136W, strain idh2, active compounds read low 0.966 | S. cerevisiae deletion strains, locus YOR144C, strain elg1, active compounds read low 0.962 | S. cerevisiae deletion strains, locus YOR184W, strain ser1, active compounds read low 1.01 | S. cerevisiae deletion strains, locus YOR231W, strain MKK1, active compounds read low 0.998 | S. cerevisiae deletion strains, locus YOR265W, strain rbl2, active compounds read low 0.998 | S. cerevisiae deletion strains, locus YOR270C, strain vph1, active compounds read low 0.834 | S. cerevisiae deletion strains, locus YOR290C, strain snf2, active compounds read low 1.01 | S. cerevisiae deletion strains, locus YOR316C, strain cot1, active compounds read low 0.947 | S. cerevisiae deletion strains, locus YPL051W, strain arl3, active compounds read low 1 | S. cerevisiae deletion strains, locus YPL055C, strain LGE1, active compounds read low 0.991 | S. cerevisiae deletion strains, locus YPL078C, strain atp4, active compounds read low 0.998 | S. cerevisiae deletion strains, locus YPL106C, strain sse1, active compounds read low 0.941 | S. cerevisiae deletion strains, locus YPL240C, strain hsp82, active compounds read low 0.988 | S. cerevisiae deletion strains, locus YPL241C, strain CIN2, active compounds read low 0.974 | S. cerevisiae deletion strains, locus YPL256C, strain CLN2, active compounds read low 1.06 | S. cerevisiae deletion strains, locus YPR119W, strain clb2, active compounds read low 0.955 | S. cerevisiae deletion strains, locus YPR141C, strain kar3, active compounds read low 0.937 | S. cerevisiae deletion strains, locus YPR163C, strain tif3, active compounds read low 0.971 | S. cerevisiae deletion strains, locus YPR167C, strain met16, active compounds read low 0.945 | S. cerevisiae deletion strains, strain wtn01, active compounds read low 0.973 | S. cerevisiae strains, strain wild type, active compounds read low 0.98

From PubChem BioAssay AID1159580 (chemical genetic matrix, 2015)
